KCNQ2 pot: potentiators of rat KCNQ2 potassium channel. Potassium voltage-gated channel subfamily KQT member 2 (Rattus norvegicus), O88943. CHO-K1 KCNQ2, FluxOR thallium flux fluorescence; active compounds read high. B-score at 10 µM. 310,000 compounds, 0.54% hits;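 active = fluorescence ratio B-score at least 3 SD of library B-scores, with initial fluorescence B-score within 3 of them, cut at about 5.3 in these data; same plate scores as AID 2156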;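 note: B-score of peak minus minimum over baseline fluorescence ratio after K+ and Tl+ stimulus; positive B-score means potentiation of KCNQ2 with more thallium influx and brighter signal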
Target sequence (O88943 whole entry, looked up): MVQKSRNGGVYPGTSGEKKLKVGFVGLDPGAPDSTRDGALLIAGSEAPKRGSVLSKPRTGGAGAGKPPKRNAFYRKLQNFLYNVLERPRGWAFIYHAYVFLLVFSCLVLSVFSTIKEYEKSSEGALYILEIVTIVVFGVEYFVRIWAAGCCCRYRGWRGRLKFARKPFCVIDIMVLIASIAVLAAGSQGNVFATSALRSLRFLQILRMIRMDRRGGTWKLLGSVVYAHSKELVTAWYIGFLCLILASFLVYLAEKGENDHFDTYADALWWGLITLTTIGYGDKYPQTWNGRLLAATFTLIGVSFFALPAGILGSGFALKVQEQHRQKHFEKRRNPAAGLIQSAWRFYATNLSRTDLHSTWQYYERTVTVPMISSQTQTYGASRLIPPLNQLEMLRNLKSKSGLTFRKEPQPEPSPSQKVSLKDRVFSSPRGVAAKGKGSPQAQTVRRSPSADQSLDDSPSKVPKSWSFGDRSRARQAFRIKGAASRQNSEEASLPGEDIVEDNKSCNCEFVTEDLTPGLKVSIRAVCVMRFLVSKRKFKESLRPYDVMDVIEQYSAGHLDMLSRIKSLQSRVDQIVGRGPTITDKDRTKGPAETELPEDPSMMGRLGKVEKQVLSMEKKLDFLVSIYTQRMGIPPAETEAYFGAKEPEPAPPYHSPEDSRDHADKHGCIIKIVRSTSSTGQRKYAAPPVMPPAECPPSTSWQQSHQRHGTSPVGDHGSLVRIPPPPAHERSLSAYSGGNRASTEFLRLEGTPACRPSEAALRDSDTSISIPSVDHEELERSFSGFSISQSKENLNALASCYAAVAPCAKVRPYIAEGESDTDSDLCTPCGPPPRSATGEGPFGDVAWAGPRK
KCNQ2 block: rat KCNQ2 potassium channel inhibitors, primary screen, cell-based, CHO-K1, FluxOR thallium flux, B-score; 20 min; active compounds read low; AID 2156, 2009; 310,000 compounds, 1.1% hits; Potassium voltage-gated channel subfamily KQT member 2 (Rattus norvegicus), O88943; B-score at 10 µM;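 active = fluorescence ratio B-score at most minus 3 library SDs, with starting brightness B-score within 2 library SDs, cut at about -5.5 in these data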
Of the large screens only hits and unclear results are named; the others gave an inactive call. Most compounds without a hit are left out; they make up all but 1.6% or so of the library.

Cc1ccc(NC(=O)C(c2ccccc2)C2CCCC2)cc1 (centres undefined)	none (no result: KCNQ2 pot)
COc1ccccc1OCCCCCc1c(C)n[nH]c1C	none (no result: KCNQ2 pot)
CC(C)(C)NC(=O)C(=O)NNC(=O)c1cccc(Br)c1	KCNQ2 pot 6.7
CC(C)CN1CCC(=O)N([C@H](CSc2ccccc2)Cc2ccccc2)CC1	KCNQ2 block -5.67
O=C(COc1ccc(Cl)cc1Cl)OCC(=O)N1CCCc2ccccc21	none
Cc1ccc(S(=O)(=O)N2CCC(=O)N(C(COCc3cccc(C(F)(F)F)c3)C(C)C)CC2)cc1 (centres undefined)	none (no result: KCNQ2 pot)
C=C1CCN([C@@H](CC(C)C)C(=O)NCc2ccco2)S(=O)(=O)c2ccccc21	none (no result: KCNQ2 pot)
CN(C1=C(NC(=O)c2ccc(Cl)cc2)C(=O)c2ccccc2C1=O)c1ccccc1	KCNQ2 block -6.3
Cc1ccc2[nH]c(C(=O)N3CCN(C(c4ccccc4)c4ccccc4)CC3)cc2c1	KCNQ2 block -5.8
COc1cc(C=C(c2nc3ccccc3s2)c2nc3ccccc3s2)ccc1O	KCNQ2 block -5.97
Cc1cc(F)ccc1NCc1ccc([N+](=O)[O-])cc1	none
CN(CCCCOc1ccc(F)cc1)Cc1ccccc1	none
O=C(NCc1ccccc1)C(=O)Nc1nc(C23CC4CC(CC(C4)C2)C3)cs1	KCNQ2 pot 5.52
Cc1ccc(C)n1-c1sc2c(c1C#N)CCCC2	KCNQ2 block -5.91
O=c1c(Cc2c(F)cccc2Cl)c(O)ccn1CCCN1CCOCC1	none
CCOc1ccc(N2C(=O)C3=C(C(c4ccc(Cl)cc4)=NCCN3)C2c2cccnc2)cc1 (centres undefined)	none (no result: KCNQ2 pot)
Cc1ccc(NC(=S)NNc2ncc(C(F)(F)F)cc2Cl)cc1	none
COc1cc2cc[n+](Cc3ccc([N+](=O)[O-])cc3)cc2cc1OC	none
O=C(c1ccco1)N1CCCC(c2nc3c(nnn3Cc3cccc(Cl)c3)c(=O)[nH]2)C1 (centres undefined)	none
Cc1ccc2c(C)c(C(=O)Nc3ccc(S(=O)(=O)Nc4onc(C)c4C)cc3)oc2c1	none
Clc1ccc(CSc2nnc(CNc3cccc(Cl)c3)o2)cc1	KCNQ2 block -5.7
O=C(c1cccc(Cl)c1)N1CCC(=O)N(C(COCc2ccccc2)Cc2ccccc2)CC1 (centres undefined)	KCNQ2 block -5.8
O=C1OC(c2ccccc2)=C/C1=C/N1CCCCC1	none (no result: KCNQ2 pot)
CCC[C@@H]1CCCO[C@@](C(=O)NCCN2CCOCC2)(C(F)(F)F)C1	none (no result: KCNQ2 pot)
O=C(O)CC1(CC(=O)N2CCOCC2)CCCC1	none (no result: KCNQ2 pot)
Cc1sc2ncnc(N/N=C/c3ccccc3O)c2c1C	none (no result: KCNQ2 pot)
Cc1ccc2c(CN3C(=O)NC4(CCCCC4)C3=O)cc(=O)oc2c1C	KCNQ2 block -6.6
CC(=O)c1ccc(NC(=O)CN2C(=O)COc3ccc(S(=O)(=O)N4CCCC4)cc32)cc1	none (no result: KCNQ2 pot)
COc1cccc(/C=C/C(=O)OCC(=O)N2CCN(S(=O)(=O)c3ccc(Cl)cc3)CC2)c1	none
COc1cccc(-c2nn(-c3ccccc3)cc2C(=O)n2nnc3ccccc32)c1	KCNQ2 block -6.36
Cc1ccc(OCCC(=O)N(CCC(C)C)c2c(N)n(Cc3ccccc3)c(=O)[nH]c2=O)cc1	none (no result: KCNQ2 pot)
CCCSc1nc2c(=O)[nH][nH]c(=O)c2n1Cc1ccccc1	none
O=C(CSc1nc2c(c(=O)[nH]1)CCCC2)Nc1ccc(Cl)cc1F	none (no result: KCNQ2 pot)
COC(=O)c1ccc(S(=O)(=O)c2ccccc2)c(N)c1	none
CN(CCC(=O)Nc1ccc(Cl)cc1)Cc1ccccc1	none
Cn1c(=O)c2c(SCC(=O)N3CCOCC3)nc(C3CCCCC3)nc2n(C)c1=O	none
CCc1nc(NC(=O)c2sc(C)nc2C)sc1C(=O)OC	none
O=C(NCc1ccc2c(c1)OCO2)NC12CC3CC(CC(C3)C1)C2	KCNQ2 pot 25.2
O=C(c1cccnc1)N1N=C(C2CC2)CC1(O)C(F)(F)F (centres undefined)	none
COCCSc1ccccc1C(=O)NCc1cccnc1	none
COc1ccc(CNC(=O)C(c2ccc(C)o2)N(C(=O)c2csnn2)c2ccc(C(C)C)cc2)cc1 (centres undefined)	KCNQ2 block -6.1
Cc1ccc(C(C)NC(=O)C2CCCO2)cc1C (centres undefined)	none
O=C(CSc1ccsc1[N+](=O)[O-])Nc1cc(F)ccc1F	none (no result: KCNQ2 pot)
C=CCN(CC=C)C(=S)NC(=O)/C=C/c1ccccc1	none
COc1ccc(C(C(=O)NC2CCCC2)N(Cc2cccnc2)C(=O)c2snc(C(N)=O)c2N)cc1 (centres undefined)	none
O=C(COC(=O)c1cccc(Br)c1)NCCc1ccccc1	KCNQ2 block -5.66
CCOc1ccc2ccccc2c1CNc1nnnn1C	KCNQ2 block -6.01
O=C(c1ccco1)n1nc(-c2ccccc2)nc1NCc1ccco1	none
O=C(/C=C/c1cccc(F)c1)NC1CCN(Cc2ccccc2)CC1	none
Cn1cnnc1SC1c2cccc3cccc(c23)C1NS(=O)(=O)c1ccccc1 (centres undefined)	none (no result: KCNQ2 pot)
C[C@H](NC(=O)c1nc[nH]c1C(=O)N1CCc2ccccc2C1)C(=O)OCc1ccccc1	none (no result: KCNQ2 pot)
CCN(CC)C(=O)C(Sc1nnnn1-c1ccc(O)cc1)c1ccccc1 (centres undefined)	KCNQ2 block -6.1
CC(C)(C)c1cc(CP(=O)(c2ccccc2)c2ccccc2)cc(C(C)(C)C)c1O	KCNQ2 block -5.71
Cc1ccc(C)c(NC(=O)c2ccc(S(=O)(=O)N(C)CC3CCCO3)cc2)c1 (centres undefined)	none
N/C(=N\OC(=O)Cc1cccs1)c1ccc([N+](=O)[O-])cc1	none (no result: KCNQ2 pot)
CSc1nc(Cl)cc(Nc2ccccc2N)n1	KCNQ2 block -6
Cc1[nH]n(-c2ccccc2)c(=O)c1/C=N/NC(=O)c1ccc(O)cc1O	none (no result: KCNQ2 pot)
CCCCCC(=O)N/N=C/c1ccco1	KCNQ2 pot 7.2
COc1cccc(CNc2ccc3[nH]c(=O)[nH]c3c2)c1OCc1ccccc1Cl	none
COc1ccc(N2C(=O)CSC23C(=O)N2CCCc4cccc3c42)cc1 (centres undefined)	none
CN(Cc1ccccc1)c1nc2c(c(=O)n(C)c(=O)n2C)n1CCCc1ccccc1	KCNQ2 block -7.9
COc1ccc(CNC(=O)C(c2ccc(C)o2)N(Cc2cccs2)C(=O)Cc2cccs2)cc1 (centres undefined)	KCNQ2 block -6.4
Cc1ccc(C)c(C(=O)C(C)Sc2nc3nn(-c4ccccc4)c(=O)c-3c3n2CCCCC3)c1 (centres undefined)	none (no result: KCNQ2 pot)
CCc1sc(C(=O)Nc2cccc(C(C)=O)c2)cc1C	none
CC1CCC(NC(=O)C(Cc2ccccc2)n2cccc2)CC1 (centres undefined)	KCNQ2 block -5.82
COc1ccccc1N(CC(=O)NCCSCc1ccc(Cl)cc1)S(C)(=O)=O	none
CSc1nc2c(c(=O)[nH]1)C(c1cccc(Cl)c1)CC(=O)N2 (centres undefined)	none
O=C1C2CCCN2C(=O)N1CCCCN1CCN(c2cccc(Cl)c2)CC1 (centres undefined)	none (no result: KCNQ2 pot)
CC(C)(C)c1ccc2c(c1)N(CC(=O)N1CCCC1)C(=O)CO2	none (no result: KCNQ2 pot)
CC(C)NC(=O)c1ccc2c(c1)N(Cc1ccccc1)C(=O)C(C)(C)O2	none

Bioassay records as filed in PubChem.
